Experimental findings from the supplement of paper PMC11417369 are described below.

± gives the standard deviation of the averaged measurements. Whole data set: some 25,000 sequences, median “ln(normalized median fluorescence intensity)” near 8.6, cut for the highest 2% near 10. The sample holds the highest values, similar sequences and a random draw of the others, so the mix is not that of the screen.

The experiment has as its system PfAP2-EXP AP2 domain (GST-tagged). The experiment can be described thus: gcPBM binding intensity (ln(normalized median fluorescence intensity)); higher = stronger DNA binding. The method, boiled down:
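An Agilent 4 × 180k array of primer-extended double-stranded 36-bp intergenic genomic probes, with negative controls, was incubated for 1 h with GST-tagged P. falciparum DNA-binding domains expressed in E. coli. Alexa488 anti-GST antibody detected bound protein, scanned at 488 nm. Binding intensity is the highest Masliner-normalised natural-log median intensity across replicate spots of either probe orientation.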
On to “AAATTATATCCCCTTTGTACTTACAGATCTTTATAC [XGTACX_site8163]”, for which the “gcPBM binding intensity (ln)” value stood at 8.77 ± 0.51.
As for “ATATATATATATATATGTACACATATACGCTTTTTC [XGTACX_site3838]”, the figure is 10.3 ± 0.28; as for “TATTATATTCTGCTTACACACATATATATATATATA [CACACA_site3060]”, 10.3 ± 0.38.
As for “AAAAAAAAAAAACATACACACATACATACAGATATA [CACACA_site4681]”, the figure is 8.5 ± 0.64; as for “TTTTGTTGCTCTTTTTTTTTTTTTTTTAACTGTATG [CACACA_negctrl_site1072]”, 8.57 ± 0.43; as for “TATACATTATTATTATGTACTTAAATATATATTATA [XGTACX_site5173]”, 8.35 ± 0.34.
As for “ATATATTTTTTAAATTTAAAAATTATAAAATTTATA [TGCATGCA_negctrl_site36]”, the figure is 8.16 ± 0.45.
Turning to “TATAAACCGACGAAAACACACATATGTAAATATATA [CACACA_site491]”, the “gcPBM binding intensity (ln)” value stood at 8.94 ± 0.59.
Under “GTCTATTCAAAAAAGTGTACGGACATATAAACATAC [XGTACX_site6516]” stands 9.04 ± 0.28; under “ATATATATATATGATACATGCATATATTTTTTCTTC [TGCATGCA_site216]”, 9.99 ± 0.13; under “TATAAATATAAATATACACACATATATATATATATA [CACACA_site1678]”, 9.99 ± 0.4.
Under “AATATATGTTAAAATGGTACACAATTATTATATATT [XGTACX_site6407]” stands 8.46 ± 0.4.
Under “TTATAATATAAAAATAAATAAATAAATAAATAAATA [CACACA_negctrl_site1587]” stands 8.55 ± 0.11; under “AATATATTCCACATGTGTACATATATATATATATAT [XGTACX_site8006]”, 10.3 ± 0.24.
Regarding “AATGTAAAATATAAATGTACATATATATATATATAT [XGTACX_site5071]”, the “gcPBM binding intensity (ln)” value came to 10.2 ± 0.24.
Consider “AAAAAAAAAAAAAAAAGTACATATATTATATATATA [XGTACX_site2983]”, for which the “gcPBM binding intensity (ln)” value came out at 8.9 ± 0.099.
Under “AAAAAAAAAAAAAAAAAAAAAAAAAAAATTCTATAT [GTGCAC_negctrl_site468]” stands 9.28.
Under “ATTACAAAAAAAAAAAAAAAAAAAAAAAAAAAAAAA [CACACA_negctrl_site448]” stands 7.95 ± 0.33.
In the case of “ACATAATATACTATTGTGCACATATATATATATATA [GTGCAC_site9761]”, the “gcPBM binding intensity (ln)” value worked out at 10.1 ± 0.45.
Take “ACGTATCAAAAAATTTGTACATATATATATATATAT [XGTACX_site1024]”: the “gcPBM binding intensity (ln)” value came to 10.1 ± 0.35.
Turning to “AAAACATTGTTTATGTGTACATAATTATATTTACAA [XGTACX_site6926]”, the “gcPBM binding intensity (ln)” value was 8.45 ± 0.39.
Under “AATGAACAGACGAGCACACACACACCCATATATATA [CACACA_site1018]” stands 8.85 ± 0.35.
For the sequence “AAATAAAAATTACAAGCATGCATTTTCCTATTTGCA [TGCATGCA_site861]”, the “gcPBM binding intensity (ln)” value was found to be 8.56 ± 0.46.
As for “ACAAATACAAAAAAAGGTACACACATAATATATTTA [XGTACX_site5515]”, the figure is 8.72 ± 0.51; as for “ATAAAAAGGAAACACACACACACACCCATATATATA [CACACA_site904]”, 8.73 ± 0.44; as for “TAATATAACAAAAAAATAAAATAAAATAAAAAATAA [CACACA_negctrl_site109]”, 8.4 ± 0.41.
As for “TATATACATTTATGTACACACACATATATGTATATT [CACACA_site8971]”, the figure is 8.59 ± 0.34; as for “ACTTTACGAATTAAGAGTACTTATTTAAGGAACACT [XGTACX_site7919]”, 8.52 ± 0.37; as for “CTAAAATACGGACACACACACACATATATATATATA [CACACA_site6138]”, 10.3 ± 0.15.
Under “ATATATATATATATTTGTACAGATTTATATTATAAT [XGTACX_site7612]” stands 9.96 ± 0.23.
With “TACAAAAAAATAAAAAAAATTAAATAAATAAATATA [CACACA_negctrl_site45]”, the “gcPBM binding intensity (ln)” value is 8.17 ± 0.37.
For “ATATAGTAAAATTATACACACATGAATTTTCCCATG [CACACA_site1770]”, the “gcPBM binding intensity (ln)” value worked out at 8.48 ± 0.49.
As for “TATATATATATATATTGTACATATTAATATTAGAAA [XGTACX_site8923]”, the figure is 10.1 ± 0.39; as for “CATTAAAAAGAAAGTTCACACACATATATATGACGG [CACACA_site8836]”, 8.84 ± 0.57; as for “TTCATATTTCATATATGTACTTATGTTCAATATAGT [XGTACX_site3811]”, 8.31 ± 0.3.
For the sequence “TGTGCACGTTCTGTGACACACATTTAAATGTGCTTA [CACACA_site176]”, the “gcPBM binding intensity (ln)” value was 8.62 ± 0.35.
As for “TTTTGAAGCTTTAAAACATATATATATATATATATA [CACACA_negctrl_site184]”, the figure is 10.3 ± 0.4; as for “AATATATTTTAATACACACACACATATATATATATA [CACACA_site5969]”, 10.3 ± 0.34.
As for “TGCTTTTATTTCTTCACACATATGTAAAAAAAAGAA [CACACA_site5906]”, the figure is 8.76 ± 0.42; as for “ATTATTTTAATAAAACGTACAAAATATAAATCAAAA [XGTACX_site3770]”, 8.73 ± 0.45.
Take “TATAAAAAAAAATGTGGTACATATTTCCATTTTCCA [XGTACX_site4571]”: the “gcPBM binding intensity (ln)” value was determined as 8.11 ± 0.23.
As to “AAACGATCTCGATGTTGTACACATTTATATAGAAAC [XGTACX_site4373]”, the “gcPBM binding intensity (ln)” value is 8.86 ± 0.4.
Under “CTTTAAGTTATATGAAGTACAATTTAAAAAAATGAA [XGTACX_site358]” stands 8.41 ± 0.38; under “TATATATATATATATGTACACACATCAATCATATTA [CACACA_site8594]”, 10.1 ± 0.36; under “AATTTTTTATTAAACACACAAACATATATATATATA [CACACA_site1937]”, 9.94 ± 0.35.
In the case of “TATAATAATAATTATTGTACGATTAGGTTAATTCAT [XGTACX_site1984]”, the “gcPBM binding intensity (ln)” value stood at 8.37 ± 0.23.
As for “ATATATAATATAATATGTACATATAATCAATCCTGT [XGTACX_site8694]”, the figure is 8.48 ± 0.28.
With “TTTTATGATTGACACACACACAAAAAAAAAAAAAAA [CACACA_site7860]”, the “gcPBM binding intensity (ln)” value amounted to 8.2 ± 0.43.
Under “CCACTAATAAATATTACACACATATAGATTTATATT [CACACA_site7465]” stands 8.41 ± 0.44.
Under “TAATGAAAAAATAAAAGAATAAATAAATAAATAAAT [TGCATGCA_negctrl_site130]” stands 8.77 ± 0.3; under “TTATAAATGTAACGATGTACTTTTAAAAGTTTCCTT [XGTACX_site109]”, 8.36 ± 0.38.
As for “TATTAAAATTAAAAAAAAAAAAAAAAGCAATAAAAA [XGTACX_negctrl_site426]”, the figure is 8.33 ± 0.71.
Take “AAATATATTATAAATTGTACGTTTATATATATTATT [XGTACX_site5110]”: the “gcPBM binding intensity (ln)” value came out at 8.29 ± 0.37.
As for “ATATATATATATATAAAGTGAAGTATGAGGGAAATA [XGTACX_negctrl_site497]”, the figure is 10.1 ± 0.3.
Under “GTCCAATAAGGAAGAGTGCAAAAATTAAATAATATA [GTGCAC_site9751]” stands 8.76 ± 0.28; under “ATATCTTAAATTATTTGTACATATATATATATATAT [XGTACX_site8034]”, 10.3 ± 0.27.
On to “TCCACACAATTTATAACATGCAAAAAGGCAATAATA [TGCATGCA_site773]”, for which the “gcPBM binding intensity (ln)” value was 8.69 ± 0.42.
In the case of “ATTTATTTTCTGTGTACACATATGTTGGGTATTTTA [CACACA_site5902]”, the “gcPBM binding intensity (ln)” value was 9.14 ± 0.45.
As for “TATTTTATAAATTAATGTACATAAATTATATCTACT [XGTACX_site3625]”, the figure is 8.35 ± 0.16.
